CRE Fsk mod – Cell signaling CRE-BLA (Fsk stim); CHO CRE-bla reporter (cAMP response element driving beta-lactamase), forskolin EC10, beta-lactamase ratio; Potency, µM (titrated, usually from 38.2 µM), without a hit: top-dose activity change, negative = inhibition, usual class: activators; AID 662, 2007; actives 2.5% (n = 71,000); active means well fitted activation curve with a large enough effect in the signal ratio, with a control signal flat, not every such curve was filed as active; inconclusive means small, poorly fitted or top-dose-only effect, or effect the other way, or a change in a side signal; the % refers to the signal ratio; further: potency means the concentration at half of the fitted maximal effect; % of control where 0% means no effect
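Reporter-gene assay: CHO cells with beta-lactamase behind cAMP responsive elements, co-treated with compound and EC10 NKH 477 for 3 hours at 37 degrees Celsius. Activity came from the 460/530 nm CCF4 emission ratio.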
A350 autofl – qHTS Assay for Spectroscopic Profiling in A350 Spectral Region | Compound autofluorescence, 340/450 nm, Alexa 350 dye-equivalents; stronger effect = higher value | max dye-equivalent concentration, M | actives 11% (n = 59,000) | AID 590, 2007; in the data active means max dye-equivalent concentration above about 10 nM; inconclusive means mostly about 1.1 nM to 9.6 nM
HADH2 inhib – qHTS Assay for Inhibitors of HADH2 (Hydroxyacyl-Coenzyme A Dehydrogenase, Type II); recombinant HADH2, NADH fluorescence, beta-hydroxybutyryl-CoA; actives 3.4% (n = 73,000); Potency, µM (titrated, usually from 57.1 µM), for the others: at the top dose activity change, negative = inhibition, usual class: inhibitors; further: potency means the concentration at half of the fitted maximal effect; on the % scale 0 is the no-effect control and ±100 the full control effect; nearly all actives have a fitted effect of over 60% in size
Target sequence (Q99714 whole entry, looked up, one chain of several): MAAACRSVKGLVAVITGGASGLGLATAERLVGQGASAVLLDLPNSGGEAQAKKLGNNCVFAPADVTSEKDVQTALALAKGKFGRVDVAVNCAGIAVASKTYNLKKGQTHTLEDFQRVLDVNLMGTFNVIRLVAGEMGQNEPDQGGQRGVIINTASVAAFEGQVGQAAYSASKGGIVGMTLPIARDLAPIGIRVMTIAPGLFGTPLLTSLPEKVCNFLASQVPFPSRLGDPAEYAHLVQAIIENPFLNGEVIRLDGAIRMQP
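Read-out: 360 nm excitation, 450 nm emission, kinetic over 4 min. Conditions: His-tagged human HADH2 20 nM, pH 9.0 Tris with Tween-20, 1 mM NAD+, 90 uM beta-hydroxybutyryl-CoA.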
HSD17B inhib – qHTS Assay for Inhibitors of HSD17B4, hydroxysteroid (17-beta) dehydrogenase 4. recombinant HSD17B10, NADH fluorescence kinetic. actives 7.6% (n = 75,000). 3-hydroxyacyl-CoA dehydrogenase type-2 (Homo sapiens), Q99714. Potency, µM (doses to about 57.1 µM), for inactives: top-dose activity change, negative = inhibition, usual class: inhibitors;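 further: the protocol describes HADH2 (HSD17B10) and not the HSD17B4 of the title; potency means the concentration at half of the fitted maximal effect; on the % scale 0 is the no-effect control and ±100 the full control effect; nearly all actives have a fitted effect of over 70% in size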
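Enzyme plus compound, 15 min room temperature; substrate mix added (NAD+ 1 mM, beta-hydroxybutyryl-CoA 90 uM final); plates read kinetically for NADH fluorescence. HADH2 was His-tagged, E. coli-derived, 20 nM.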
AID923 – qHTS Assay for Allosteric/Competitive Inhibitors of Caspase-1: Spectroscopic Profiling in AFC Spectral Region | compound fluorescence, AFC spectral region (405/520 nm) | Potency, µM (highest dose often 57.5 µM), without a hit: at the top dose fluorescence increase, usual class: activators | actives 1.1% (n = 75,000); further: potency means the concentration at half of the fitted maximal effect; 0% is about no effect
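Baseline compound fluorescence (AFC region, 405 nm ex/520 nm em) taken from the intercept of kinetic reads with 50 nM caspase-1 and 5 uM Ac-WEHD-AFC; normalized to an on-plate AFC standard curve; compounds titrated up to 57 uM.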
4-MU autofl – qHTS Assay for Spectroscopic Profiling in 4-MU Spectral Region; compound autofluorescence, 340/450 nm, 4-MU equivalents; stronger effect = higher value; max dye-equivalent concentration, M; actives 11% (n = 59,000); AID 589, 2007; in the data active means max dye-equivalent concentration above about 10 nM; inconclusive means mostly about 1.1 nM to 9.6 nM
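Intrinsic fluorescence at 340/450 nm (ex/em) was read after 15 min at room temperature in pH 8.0, 100 mM Tris. Each compound concentration expressed as 4-MU-equivalent concentration from a six-point 4-MU standard series on each plate.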
Starred values were filed as active, the others as inactive; i = inactive; ? = inconclusive; · = no result shown; ! = not confirmed by another sample; [ ] = another dose, or the depositor's remark. Compounds with a hit are over-represented: about 14% of the library has one in this group of screens. Unless noted, the call rests on the fitted dose curve; in most records, active means well fitted curve in the direction sought with a large enough effect; inconclusive means small, poorly fitted or top-dose-only effect, or another doubt; inactive means no such curve, though single readings can be large; an effect the other way counts as inactive or inconclusive.

SMILES	CRE Fsk mod	A350 autofl	HADH2 inhib	HSD17B inhib	AID923	4-MU autofl
CN(C)c1ccc(C2N([C@H](C#N)c3ccc(N(C)C)cc3)CCCN2[C@@H](C#N)c2ccc(N(C)C)cc2)cc1 (some centres not stated)	-5%[7.6 µM]	?	-3%[11.4 µM]	-2%[11.4 µM]	-1%[11.5 µM]	?
COc1cccc(Oc2coc3c(CN4CCOCC4)c(O)ccc3c2=O)c1	-4%	1.1e-06M*	39%	25µM*	21%	7.9e-07M*
c1nc2sc3c(c2c2nnnn12)CCCC3	?	i	?	25µM*	-1%	i
COCC(=O)N1CCC2(CCCN(Cc3ccc(C#N)cc3)C2)CC1	-3%	i	4%	-3%	2%	i
O=C(Nc1cccnc1)c1ccccc1F	6%	·	3%	4%	0%	·
CCN(CC)CCCNc1cc2n(c(=O)n1)CCc1cc(OC)c(OC)cc1-2	?	1.3e-07M*	?	32µM*	5%	1.1e-07M*
COC(=O)Nc1nc2c(s1)CCCC2	·	·	1%	4%	-1%	·
COc1ccc2c(=O)cc(-c3ccncc3)oc2c1OC	-16%[7.6 µM]	i	-5%[11.4 µM]	-2%[11.4 µM]	-1%[11.5 µM]	i
C/C=C1\C2C=C(C)C[C@@]1(N)c1ccc(=O)[nH]c1C2	·	·	·	2%	-1%	·
CC(C)OCC(O)CN (configuration not stated)	25%	?	-5%	0%	0%	1.7e-08M*
CC(Oc1ccc2c(-c3ccccc3)cc(=O)oc2c1)C(=O)O (configuration not stated)	-6%	2.3e-08M*	-1%	-15%	-1%	2.3e-08M*
c1cncc(-c2cc(NCc3cccs3)ncn2)c1	?	i	25µM*	?	0%	i
CCCn1c(=O)c(C(=O)Nc2ccncc2)c(O)c2ccccc21	-4%	·	-5%	7%	2%	·
Cc1cc2nc(-c3ccc(SCC(=O)N4CCOCC4)nc3)[nH]c2cc1C	4%	2.4e-08M*	?	25µM*	2%	2.8e-08M*
CCCN(CCC)CCCNC(=O)c1cc2c(=O)n(C)c3ccccc3c2n1C	17%	·	15%	32µM*	0%	·
CCOc1ccc2oc(-c3ccccc3)c(C(=O)O)c2c1	-5%	4.8e-08M*	25µM*	32µM*	1%	4.9e-08M*
Cc1nc2nc(C)c(CCC(=O)N3CCN(c4ccccn4)CC3)c(C)n2n1	?	5.1e-08M*	-8%	?	3%	5.2e-08M*
O=C(c1cnccn1)N1CCC[C@@]2(CCN(Cc3ccccc3)C2)C1	-1%	i	-1%	12%	0%	i
CN(Cc1ccco1)c1nc(-c2cccc(C#N)c2)nc2ccccc12	?	i	-19%	?	-1%	i
COc1ccccc1-c1cc(C(=O)N2CCN(c3ccc(F)cc3)CC2)no1	11%	1.6e-08M*	17%	35%	0%	1.4e-08M*
COc1ccc(OC(C)C(=O)N2CCN(c3ccccn3)CC2)cc1 (configuration not stated)	?	2.6e-07M*	?	25µM*	8%	2.5e-07M*
COc1ccc2cc(C(c3nnnn3CCc3ccccc3)N3CCC(O)CC3)c(=O)[nH]c2c1 (configuration not stated)	-5%	?	-6%	-10%	1%	?
Cc1cnc(C(=O)Nc2cccc3cccnc23)cn1	?	3.1e-07M*	10%	-16%	1%	1.9e-07M*
CCOC(=O)c1nn(-c2ccccc2)c(C(=O)OCC)c1N	?	9.5e-07M*	32µM*	25µM*	-1%	7.9e-07M*
CCCCN(CC)CCNC(=O)c1cc2c(=O)n(C)c3ccccc3c2n1C	?	·	?	32µM*	0%	·
SMILES	CRE Fsk mod	A350 autofl	HADH2 inhib	HSD17B inhib	AID923	4-MU autofl
COC(=O)c1ccc(-n2c(C)cc(/C=N/n3cnnc3)c2C)cc1	9%	·	-6%	-6%	1%	·
Cc1nc(C)c(C(=O)Nc2nc3c(C)cccc3s2)o1	?	2.2e-08M*	7.9µM*	25µM*	5%	1.6e-08M*
COc1ccccc1-c1cc(C(=O)Nc2ccc(F)cc2F)no1	12%	i	?	32µM*	0%	i
CCN1C(=O)/C(=C\N2CCCCCC2)SC1=S	21%	i	-3%	-6%	1%	i
COc1ccc(OC)c(-c2oc3ccccc3c(=O)c2O)c1	21%	i	2%	-11%	7%	i
Oc1ccccc1C1Nc2cccc3cccc(c23)N1	-7%	?	32µM*	?	3%	?
CC(=O)Nc1ccc2nc(-c3ccccn3)[nH]c2c1	13%	?	?	3.2µM*	3%	?
CCCc1noc(-c2ccc(-c3ccccc3)cc2)n1	?	i	18%	32µM*	-2%	i
O=C(CCc1nc(-c2ccccc2F)no1)NC1CCCCCC1	26%	i	6%	4%	0%	i
Cc1c(=O)n(OCc2ccccn2)c2ccccc2[n+]1[O-]	7%	3.5e-08M*	-2%	-27%	0%	3.6e-08M*
Clc1ccc(OCc2nnc3n2N=C(c2ccc4c(c2)OCCO4)CS3)c(Cl)c1	13µM*	i	-10%	-5%	1%	i
Cc1ccc(S(=O)(=O)N(Cc2cc3cc4c(cc3[nH]c2=O)OCCO4)CC2CCCO2)cc1 (configuration not stated)	1%	4.2e-08M*	-6%	?	2%	4.6e-08M*
COC(=O)c1ccc(S(=O)(=O)N(Cc2cc3cc4c(cc3[nH]c2=O)OCO4)C2CCCCC2)cc1	-2%	5e-08M*	9%	?	4%	5.5e-08M*
COCCOC(=O)C1=C(C)Nc2ncnn2C1c1ccccc1 (configuration not stated)	15%	?	-9%	9%	3%	i

Screening results: PubChem, National Center for Advancing Translational Sciences (NCATS)
